Results as given in PubChem BioAssay.
Non-standard residues stand in square brackets, D forms with d. Residues, ends and D or L forms follow the SMILES beside them. pGlu = O=C1CC[C@@H](C(=O)O)N1

test: stimulators of nuclear beta-catenin in C2C12, primary screen, imaging, WNT3A-conditioned medium, mouse C2C12, NPC library (AID 1117326); conditions: stimulation, at 2 µM, stronger effect = higher value; also: reference of the scale not given here

| Compound | nuclear beta-catenin stimulation |
| --- | --- |
| Cc1cccc(C)c1NC(=O)CN(CC(=O)O)CC(=O)O | 0.2% |
| CCCCCCCCCCOCC(O)CN (centres undefined) | -0.2% |
| Nc1ccc([N+](=O)[O-])c(C(F)(F)F)c1 | -1% |
| CC1(C)OC[C@@H]2O[C@@]3(C(=O)O)OC(C)(C)O[C@H]3[C@@H]2O1 | -0.3% |
| CC(O)CCCCn1c(=O)c2c(ncn2C)n(C)c1=O (centres undefined) | 3.3% |
| CC(=O)OC[C@H]1O[C@@](COC(C)=O)(O[C@H]2O[C@H](COC(C)=O)[C@@H](OC(C)=O)[C@H](OC(C)=O)[C@H]2OC(C)=O)[C@@H](OC(C)=O)[C@@H]1OC(C)=O | -0.8% |
| CCc1oc2ccccc2c1C(=O)c1cc(I)c(O)c(I)c1 | 0.4% |
| CCCCC(C)(O)CC=C[C@H]1[C@H](O)CC(=O)[C@H]1CCCCCCC(=O)OC (some centres undefined) | 2.4% |
| O=C1c2ccccc2CCc2ccccc21 | -0.9% |
| Nc1c(NC/C=C\COc2cc(CN3CCCCC3)ccn2)c(=O)c1=O | -1.1% |
| Oc1ccccc1-c1nnco1 | -0.2% |
| C=CCNc1nc(NCC=C)nc(N2CCN(C(c3ccc(F)cc3)c3ccc(F)cc3)CC2)n1 | -1% |
| O=Cc1ccccc1C=O | 0.2% |
| CC(=O)OC[C@H]1O[C@@H](n2ncc(=O)[nH]c2=O)[C@H](OC(C)=O)[C@@H]1OC(C)=O | 2.3% |
| Oc1cccc(O)c1O | 2.5% |
| CCCC(=O)O[C@]1(C(=O)CC)CC[C@H]2[C@@H]3CCC4=CC(=O)CC[C@]4(C)[C@H]3[C@@H](O)C[C@@]21C | 1.5% |
| OCCCc1ccccc1 | 4.5% |
| CC(C)C(=O)Nc1cccc(C2CN3CCSC3=N2)c1 (centres undefined) | 1.8% |
| CCNC(=O)[C@@H]1CCCN1C(=O)[C@H](CCCN=C(N)N)NC(=O)[C@H](CC(C)C)NC(=O)CNC(=O)[C@H](Cc1ccc(O)cc1)NC(=O)[C@H](CO)NC(=O)[C@H](Cc1c[nH]c2ccccc12)NC(=O)[C@H](Cc1cnc[nH]1)NC(=O)[C@@H]1CCC(=O)N1 ([pGlu]HWSYGLRP-NHEt) | -0.6% |
| CN1CC(O)c2cc(N=NC(N)=O)c(O)cc21 (centres undefined) | 1.3% |

| Compound | nuclear beta-catenin stimulation |
| --- | --- |
| C[C@@H]1C[C@H]2[C@@H]3CCC4=CC(=O)C=C[C@]4(C)[C@@]3(F)[C@@H](O)C[C@]2(C)[C@@]1(O)C(=O)COC(=O)c1ccncc1 | 2.8% |
| c1ccc2[nH]ccc2c1 | 3% |
| O=C(O)COc1nn(Cc2ccccc2)c2ccccc12 | 2.2% |
| C[C@]12C=CC(=O)C=C1[C@@H](F)C[C@@H]1[C@@H]2[C@@H](O)C[C@@]2(C)[C@H]1CC[C@]2(O)C(=O)CO | -0.6% |
| O=S(=O)(O)CC(S)CS (centres undefined) | -0.1% |
| CCOC(=O)c1ccc(NC(=O)CN2CCCCC2)cc1 | -1.8% |
| CN1[C@@H]2CC[C@H]1CC(NC(=O)n1c(=O)[nH]c3ccccc31)C2 (some centres undefined) | 1% |
| Cc1cn([C@@H]2O[C@H](CO)[C@@H](O)[C@H]2F)c(=O)[nH]c1=O | -0.8% |
| Cc1ccc(O)c2ncccc12 | 2.4% |
| OCc1ccc(Cl)cc1Cl | 0.6% |
| CN(C)[C@@H]1C(=O)C(C(N)=O)=C(O)[C@@]2(O)C(=O)C3=C(O)c4c(O)cccc4C[C@H]3C[C@@H]12 | -0.5% |
| CCS(=O)(=O)c1ccc(OC)c(C(=O)OC)c1 | -1.7% |
| OC[C@H]1O[C@@H](n2cnc3c(=S)nc[nH]c32)[C@H](O)[C@@H]1O | -0.2% |
| NS(=O)(=O)c1cc(-c2nn[nH]n2)c(NCc2cccs2)cc1Cl | -0.1% |
| Cc1cc(CCCOc2c(C)cc(-c3noc(C(F)(F)F)n3)cc2C)on1 | -3.5% |
| Cc1c(C)n(Cc2ccccc2)c2ccc(C(=O)OCCN(C)C)cc12 | -0.2% |
| O=C1NC(c2ccccc2)(c2ccccc2)C(=O)N1COP(=O)(O)O | 3.6% |
| CC(C)=CCC/C(C)=C/CC/C(C)=C/C(=O)OCC(=O)[C@@]1(O)CC[C@H]2[C@@H]3CCC4=CC(=O)C=C[C@]4(C)[C@H]3[C@@H](O)C[C@@]21C | 0% |
| O=C1CC[C@H](C(=O)N2CCCCC2)N1 | 1% |
